Source: PubChem BioAssay (NCATS)
Inconclusive results are not listed. Active and inactive are the calls of the source. Calls come from the whole dose curve; as a rule, active = well fitted curve in the direction sought with a large enough effect; inconclusive = small, poorly fitted or top-dose-only effect, or another doubt; inactive = no such curve, though single readings can be large; an effect the other way counts as inactive or inconclusive.

Key:
[1] = qHTS of pediatric cancer cell lines to identify multiple opportunities for drug repurposing: Primary screen for A673 cells (AID 1347092); note: % is set by controls: 0 for no effect and ±100 for the full control effect; nearly all actives have a fitted effect of over 45% in size
Summary of the method: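 A673 cells (500-1,000 cells/well in growth media) were pre-incubated 5 h at 37 degrees C, then exposed to compounds for 48 h. Viability was read as CellTiter-Glo luminescence; concentration-response curves came directly from the primary screen.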

[2] = qHTS of pediatric cancer cell lines to identify multiple opportunities for drug repurposing: Primary screen for SK-N-MC cells (AID 1347093);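 note: series mostly up to about 46 µM; plate controls were DMSO neutral control for no effect and bortezomib for full effect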
Summary of the method: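 Metabolically active cells were quantified by ATP-dependent luminescence (CellTiter-Glo, 15 min at room temperature) following 48 h treatment. Cells had been plated at 500-1,000 per well and settled for 5 h beforehand.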

[3] = qHTS of pediatric cancer cell lines to identify multiple opportunities for drug repurposing: Primary screen for BT-37 cells (AID 1347094);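 note: series mostly up to about 57 µM; plate controls were DMSO for no effect and bortezomib for full effect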
Summary of the method: (§1)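 Cells plated at 500-1,000/well in growth medium, compounds added after 5 h. MIPE tested at 11 points (from 0.78 nM), NPC at 8 points (from 0.59 nM). CellTiter-Glo luminescence after 48 h; concentration-response curves from primary screen.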

[4] = qHTS of pediatric cancer cell lines to identify multiple opportunities for drug repurposing: Primary screen for NB-EBc1 cells (AID 1347095);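 note: plate controls were DMSO neutral control for no effect and bortezomib for full effect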
Summary of the method: as §1

[5] = qHTS of pediatric cancer cell lines to identify multiple opportunities for drug repurposing: Primary screen for U-2 OS cells (AID 1347096);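 note: plate controls were DMSO wells for no effect and bortezomib positive control wells for full effect; nearly all actives have a fitted effect of over 50% in size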
Summary of the method: (§2)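 Cells (500-1,000/well) rested 5 h, then received compounds for 48 h; metabolically active cells were measured by CellTiter-Glo luminescence. Final concentrations spanned up to 46 µM (MIPE, 11-point) or 0.59 nM-46 µM (NPC, 8-point) in primary screens, 11-point in follow-ups.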

[6] = qHTS of pediatric cancer cell lines to identify multiple opportunities for drug repurposing: Primary screen for Saos-2 cells (AID 1347097); note: % is set by controls: 0 for no effect and ±100 for the full control effect; nearly all actives have a fitted effect of over 40% in size
Summary of the method: as §1

[7] = qHTS of pediatric cancer cell lines to identify multiple opportunities for drug repurposing: Primary screen for SK-N-SH cells (AID 1347098);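 note: DMSO served as neutral control and bortezomib at 2.3 µM as positive control; % is set by controls: 0 for no effect and ±100 for the full control effect; nearly all actives have a fitted effect of over 65% in size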
Summary of the method: as §2

[8] = qHTS of pediatric cancer cell lines to identify multiple opportunities for drug repurposing: Primary screen for NB1643 cells (AID 1347099);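 note: plate controls were DMSO neutral control for no effect and bortezomib positive control for full effect; nearly all actives have a fitted effect of over 50% in size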
Summary of the method: as §1

[9] = qHTS of pediatric cancer cell lines to identify multiple opportunities for drug repurposing: Primary screen for LAN-5 cells (AID 1347100);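 note: plate controls were DMSO neutral control for no effect and bortezomib positive control for full effect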
Summary of the method: as §2

[10] = qHTS of pediatric cancer cell lines to identify multiple opportunities for drug repurposing: Primary screen for BT-12 cells (AID 1347101);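 note: plate controls were DMSO for no effect and bortezomib positive control for full effect; nearly all actives have a fitted effect of over 25% in size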
Summary of the method: as §2

C/C(=C(\CCOP(=O)(O)O)SC(=O)c1ccccc1)N(C=O)Cc1cnc(C)nc1N
inactive: activity change, negative = cytotoxic [1] -0.171% [at 4.84 µM] | activity change, negative = cytotoxic [2] -16.7% [at 4.84 µM] | activity change, negative = cytotoxic [3] 17.3% [at 6.03 µM] | activity change, negative = cytotoxic [4] 16.5% [at 4.84 µM] | activity change, negative = cytotoxic [5] 14.8% [at 4.84 µM] | activity change, negative = cytotoxic [6] -7.29% [at 4.84 µM] | activity change, negative = cytotoxic [7] -2.92% [at 6 µM] | activity change, negative = cytotoxic [8] 16.8% [at 4.84 µM] | activity change, negative = cytotoxic [9] 5.99% [at 4.84 µM] | activity change, negative = cytotoxic [10] 9.87% [at 6.03 µM]

NS(=O)(=O)c1cc2c(cc1C(F)(F)F)NC(Cc1ccccc1)NS2(=O)=O (stereo unspecified)
inactive: Potency [1] | Potency [2] | Potency [3] | Potency [4] | Potency [5] | Potency [6] | Potency [7] | Potency [8] | Potency [9] | Potency [10]

NC(=O)NNc1ccccc1
inactive: Potency [1] | Potency [2] | Potency [3] | Potency [4] | Potency [5] | Potency [6] | Potency [7] | Potency [8] | Potency [9] | Potency [10]

O=C1O[C@H]([C@@H](O)CO)C(O)=C1O
inactive: Potency [1] | Potency [2] | Potency [3] | Potency [4] | Potency [5] | Potency [6] | Potency [7] | Potency [8] | Potency [9] | Potency [10]

CCCOC(=O)c1ccccc1
inactive: Potency [1] | Potency [2] | Potency [3] | Potency [4] | Potency [5] | Potency [7] | Potency [8] | Potency [9] | Potency [10]

CCn1cc(C(=O)O)c(=O)c2cnc(N3CCNCC3)nc21
inactive: Potency [1] | Potency [2] | Potency [3] | Potency [4] | Potency [5] | Potency [6] | Potency [7] | Potency [8] | Potency [9] | Potency [10]

CC/C=C(\C(=O)N[C@@H]1C(=O)N2C(C(=O)OCOC(=O)C(C)(C)C)=C(COC(N)=O)CS[C@H]12)c1csc(N)n1
inactive: Potency [1] | Potency [2] | Potency [3] | Potency [4] | Potency [5] | Potency [7] | Potency [8] | Potency [9] | Potency [10]

O=C(O)[C@@H]1CSCN1
inactive: Potency [1] | Potency [2] | Potency [3] | Potency [4] | Potency [5] | Potency [7] | Potency [8] | Potency [9] | Potency [10]

NCC(=O)CCC(=O)O
inactive: Potency [1] | Potency [2] | Potency [3] | Potency [4] | Potency [5] | Potency [6] | Potency [7] | Potency [8] | Potency [9] | Potency [10]

CC1(C)Oc2ccc(C#N)cc2[C@@H](N2CCCC2=O)[C@@H]1O
inactive: Potency [1] | Potency [2] | Potency [3] | Potency [4] | Potency [5] | Potency [7] | Potency [8] | Potency [9] | Potency [10]

NC1CCN(c2cccc(Cl)n2)CC1
inactive: Potency [1] | Potency [2] | Potency [3] | Potency [4] | Potency [5] | Potency [7] | Potency [8] | Potency [9] | Potency [10]

O=C(O)c1ccccc1O
inactive: Potency [1] | Potency [2] | Potency [3] | Potency [4] | Potency [5] | Potency [6] | Potency [7] | Potency [8] | Potency [9] | Potency [10]

Cc1cc(O)cc2c1O[C@](C)(CCC[C@H](C)CCC[C@H](C)CCCC(C)C)CC2
inactive: Potency [1] | Potency [2] | Potency [3] | Potency [4] | Potency [5] | Potency [6] | Potency [7] | Potency [8] | Potency [9] | Potency [10]

CC(C)C(=O)c1c(C(C)C)nn2ccccc12
inactive: Potency [1] | Potency [2] | Potency [3] | Potency [4] | Potency [5] | Potency [6] | Potency [7] | Potency [8] | Potency [9] | Potency [10]

CC1(C)S[C@@H]2[C@H](NC(=O)Cc3ccccc3)C(=O)N2[C@H]1C(=O)O (tested in a mixture with another compound)
inactive: Potency [1] | Potency [2] | Potency [3] | Potency [4] | Potency [5] | Potency [7] | Potency [8] | Potency [9] | Potency [10]

CCN(CC)CCNC(C(=O)OCCC(C)C)c1ccccc1 (stereo unspecified)
inactive: Potency [1] | Potency [2] | Potency [3] | Potency [4] | Potency [5] | Potency [6] | Potency [7] | Potency [8] | Potency [9] | Potency [10]

COc1cc2[nH]c(=O)[nH]c(=O)c2cc1OC
inactive: Potency [1] | Potency [2] | Potency [3] | Potency [4] | Potency [5] | Potency [7] | Potency [8] | Potency [9] | Potency [10]

CCCCCCCCCCCCOS(=O)(=O)O
inactive: Potency [1] | Potency [2] | Potency [3] | Potency [4] | Potency [5] | Potency [7] | Potency [8] | Potency [9] | Potency [10]

CCN(CC)C(=O)Nc1ccc(OCC(O)CNC(C)(C)C)c(C(C)=O)c1 (stereo unspecified)
inactive: Potency [1] | Potency [2] | Potency [3] | Potency [4] | Potency [5] | Potency [6] | Potency [7] | Potency [8] | Potency [9] | Potency [10]

O=C(O)c1ccccn1
inactive: Potency [1] | Potency [2] | Potency [3] | Potency [4] | Potency [5] | Potency [6] | Potency [8] | Potency [9] | Potency [10]

Cc1cccc(Nc2cc(Cl)nc(SCC(=O)O)n2)c1C
inactive: Potency [1] | Potency [2] | Potency [3] | Potency [4] | Potency [5] | Potency [6] | Potency [7] | Potency [8] | Potency [9] | Potency [10]

Cc1cc2c(cc1S(N)(=O)=O)S(=O)(=O)CCC2
inactive: Potency [1] | Potency [2] | Potency [3] | Potency [4] | Potency [5] | Potency [6] | Potency [7] | Potency [8] | Potency [9] | Potency [10]
